Results on 110 sequences are retold here after the supplement of paper PMC3334620.

Over roughly 33,000 sequences, “E-score (-0.5 to 0.5)” has its median near -0.053; the highest 2% begin near 0.37. Many of the other results were omitted from the sample, so the highest values are more common in it than they were.

The target in this test is Hap1 (UniProt P0CE41). The test can be described thus: PBM E-score (8-mer binding enrichment) (E-score (-0.5 to 0.5)); higher = stronger / more preferred TF binding. The following applies: protein concentration: 200 nM; construct: GST-DNA-binding domain. The method, boiled down: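 Yeast transcription factors carrying a GST tag, as full-length proteins or DNA-binding domains, were produced by PURExpress in vitro transcription/translation. About 100-200 nM protein was applied to universal all-10-mer Agilent arrays, double-stranded by primer extension on fresh or once-stripped slides. Bound protein was detected with fluorescent anti-GST, and scans were normalised with masliner. The Universal PBM Analysis Suite gave each ungapped eight-base word, pooled with its reverse complement, an E-score, a modified Wilcoxon-Mann-Whitney statistic.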
UniProt P0CE41, sequence (P0CE41 whole entry, the tested form may be a part): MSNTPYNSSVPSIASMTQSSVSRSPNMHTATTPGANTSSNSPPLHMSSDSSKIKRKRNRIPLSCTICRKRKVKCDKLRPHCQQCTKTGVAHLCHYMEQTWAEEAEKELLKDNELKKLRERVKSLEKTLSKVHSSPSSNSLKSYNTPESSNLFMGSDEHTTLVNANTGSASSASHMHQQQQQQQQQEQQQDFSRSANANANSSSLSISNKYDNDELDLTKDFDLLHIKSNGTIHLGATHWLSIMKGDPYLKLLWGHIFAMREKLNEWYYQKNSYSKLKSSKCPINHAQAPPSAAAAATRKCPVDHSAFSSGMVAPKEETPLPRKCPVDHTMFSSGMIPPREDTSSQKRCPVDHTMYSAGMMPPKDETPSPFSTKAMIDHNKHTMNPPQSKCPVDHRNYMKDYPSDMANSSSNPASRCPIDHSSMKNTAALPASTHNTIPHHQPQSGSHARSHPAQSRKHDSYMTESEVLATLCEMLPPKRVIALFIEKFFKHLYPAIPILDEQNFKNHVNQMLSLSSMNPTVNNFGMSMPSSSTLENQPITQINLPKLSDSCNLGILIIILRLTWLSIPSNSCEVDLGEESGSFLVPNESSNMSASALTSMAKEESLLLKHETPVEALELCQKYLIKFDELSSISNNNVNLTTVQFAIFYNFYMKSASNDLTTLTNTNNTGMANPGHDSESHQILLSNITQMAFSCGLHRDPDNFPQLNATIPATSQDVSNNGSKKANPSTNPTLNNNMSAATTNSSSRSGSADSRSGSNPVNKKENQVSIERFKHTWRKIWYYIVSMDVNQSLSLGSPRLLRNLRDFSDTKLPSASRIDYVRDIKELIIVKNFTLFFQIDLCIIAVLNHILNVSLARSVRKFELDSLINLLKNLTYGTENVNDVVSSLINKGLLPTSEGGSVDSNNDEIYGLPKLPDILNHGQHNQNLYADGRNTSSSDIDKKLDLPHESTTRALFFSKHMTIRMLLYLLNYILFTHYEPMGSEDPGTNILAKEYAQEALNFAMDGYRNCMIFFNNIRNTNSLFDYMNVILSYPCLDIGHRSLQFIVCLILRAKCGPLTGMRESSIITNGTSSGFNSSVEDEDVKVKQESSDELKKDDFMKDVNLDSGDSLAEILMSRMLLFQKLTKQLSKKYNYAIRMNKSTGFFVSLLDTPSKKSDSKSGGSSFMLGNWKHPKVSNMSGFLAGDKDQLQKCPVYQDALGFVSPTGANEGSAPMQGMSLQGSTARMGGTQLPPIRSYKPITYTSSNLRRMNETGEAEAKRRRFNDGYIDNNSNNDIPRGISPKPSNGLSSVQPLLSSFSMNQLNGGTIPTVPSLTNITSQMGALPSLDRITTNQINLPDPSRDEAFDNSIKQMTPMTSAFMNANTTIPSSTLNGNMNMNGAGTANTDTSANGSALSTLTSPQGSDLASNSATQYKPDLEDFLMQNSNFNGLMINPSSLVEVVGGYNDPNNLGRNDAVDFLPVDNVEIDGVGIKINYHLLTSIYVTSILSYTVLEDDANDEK
In the case of ACCGGTCG, the “PBM E-score” value is 0.289. As for AGACCGAT, the “PBM E-score” value amounted to 0.35. Next, TCTCAGCA: -0.326; AAAGCCGG: 0.439; ACGGACTA: 0.237. Take CTATCGAG: the “PBM E-score” value is -0.0625. Take ACTCCGAG: the “PBM E-score” value was 0.401. With TCGTTCAA, the “PBM E-score” value is -0.246. In the case of AGTGAAAA, the “PBM E-score” value came to 0.0463. Turning to CGCTCACG, the “PBM E-score” value is 0.118. For AGTTGCGG, the “PBM E-score” value turned out to be 0.153.

As to AATAGATA, the “PBM E-score” value is -0.00886. Turning to CAGATTGA, the “PBM E-score” value came to -0.0798. ATTCGGCC: the “PBM E-score” value came out at 0.375. TCACCGGA: the “PBM E-score” value worked out at 0.373. For GTCTCCGA, the “PBM E-score” value was 0.332. Next, TAGATAGA: -0.111; AGCTCCGC: 0.306. The value for AATACCGT was 0.252; that for CCGGAGAG was 0.354; that for CCGGACAA was 0.414. The value for ATCCGGAA was 0.396; that for ACGATCCG was 0.302; that for AAACAGCC was -0.0624. Regarding CCGCCGAA, the “PBM E-score” value was found to be 0.38.

For ATATCGTA, the “PBM E-score” value was 0.11. For the sequence TAACCCGA, the “PBM E-score” value was 0.355. Regarding GCGGACCA, the “PBM E-score” value turned out to be 0.31. Consider CGGATTTA, for which the “PBM E-score” value was found to be 0.489. Regarding ACCGGATG, the “PBM E-score” value turned out to be 0.329. The value for AAGCTGCC was 0.0235; that for GGCCGCTA was 0.225; that for AGGCCGAC was 0.32.

With AAAGCCCC, the “PBM E-score” value was 0.106. On to CTTCCCAA, for which the “PBM E-score” value amounted to -0.197. The value for ACGTCCGG was 0.411; that for GCATCTTA was -0.0356; that for AGGTCCGA was 0.404. CTGTCCGC: the “PBM E-score” value amounted to 0.113. As for CGGATCTA, the “PBM E-score” value worked out at 0.404. GGAGTTAC: the “PBM E-score” value is 0.393. Regarding GGACCGCA, the “PBM E-score” value was 0.186. In the case of AAAATCCG, the “PBM E-score” value amounted to 0.437. Regarding AGCGGAGA, the “PBM E-score” value was 0.276.

Turning to CGAAATAA, the “PBM E-score” value came to 0.182. For the sequence GGAATTAC, the “PBM E-score” value was 0.375. As for CCCCGCTC, the “PBM E-score” value is 0.0426. Regarding GGTTAGCA, the “PBM E-score” value is -0.0201.

Take ATATCGGA: the “PBM E-score” value was 0.439. Regarding AGGCGGCC, the “PBM E-score” value is 0.0302.

In the case of CAATCCCG, the “PBM E-score” value stood at 0.272. As for CCGGGGTA, the “PBM E-score” value was determined as 0.301. In the case of ACCGTAAA, the “PBM E-score” value is 0.0865.

As for AGGTGAAG, the “PBM E-score” value is -0.184. Next, CCCCGACA: 0.302; AACCCCGT: 0.329; CACCGATG: 0.196. For the sequence TGATAAAA, the “PBM E-score” value was -0.0276. On to GCTCCGGA, for which the “PBM E-score” value was determined as 0.444. CGATTCAA: the “PBM E-score” value was -0.0364. Consider ACAGTGGA, for which the “PBM E-score” value is -0.0195.

Take ATGTCCGC: the “PBM E-score” value worked out at 0.374. For CATCCTCA, the “PBM E-score” value was -0.154. In the case of GTCGCGTA, the “PBM E-score” value was -0.051. As for AGGGCCGG, the “PBM E-score” value was 0.326.

In the case of CTACCGAA, the “PBM E-score” value was found to be 0.0576. The value for CCGGACGA was 0.431. As to TATCCGCA, the “PBM E-score” value was found to be 0.253. Take CCGAAACC: the “PBM E-score” value stood at 0.298. Next, AGCCGAAC: 0.227; AATGGGCC: 0.0191. Regarding CGGAGTTC, the “PBM E-score” value turned out to be 0.394. For CGGGCGAC, the “PBM E-score” value is 0.304.

Take AAAAGCCG: the “PBM E-score” value amounted to 0.414. Regarding GAACGGAA, the “PBM E-score” value was 0.282. For the sequence ATCGGGCA, the “PBM E-score” value is 0.238. As for GTCCGAAA, the “PBM E-score” value amounted to 0.421. Take ATCGGAAC: the “PBM E-score” value came to 0.318. Consider GAAGGCAA, for which the “PBM E-score” value is -0.137. As for ACCCGGCG, the “PBM E-score” value was 0.283.

Turning to GGGGTTTA, the “PBM E-score” value was determined as 0.266.

In the case of TAGTTTCA, the “PBM E-score” value is -0.024. Regarding CTGGTGAC, the “PBM E-score” value is -0.288. As to CCGAAGTC, the “PBM E-score” value was determined as 0.318.

Turning to TACGGTGA, the “PBM E-score” value was 0.0448. Turning to ATCCGTTG, the “PBM E-score” value is 0.301. The value for ATACCGGC was 0.398; that for ACATTCCC was 0.0549; that for GCGGGCGA was 0.296.

Turning to CCATCGGC, the “PBM E-score” value came out at 0.174. Turning to ACCACACT, the “PBM E-score” value is -0.0326. Next, CGGAGCGA: 0.331; AAGTCCTG: -0.0784. Next, GAAAGGGA: -0.0702; CGAGCGGC: 0.238.

In the case of AGCCAGCA, the “PBM E-score” value is -0.268. With ATCTGCAA, the “PBM E-score” value worked out at -0.287. Consider TGACCTAA, for which the “PBM E-score” value was -0.158. For GTCATGAC, the “PBM E-score” value is -0.111. On to TCCGGAGA, for which the “PBM E-score” value worked out at 0.442. For the sequence CCGGTATC, the “PBM E-score” value stood at 0.433. For the sequence GCGTCTAA, the “PBM E-score” value was -0.0983. Next, AAAATTAT: 0.122; AGTCGGAC: 0.318; ACCAGGAT: 0.0532. On to ATGTAGCG, for which the “PBM E-score” value stood at -0.0634.

As for CTAGAGGA, the “PBM E-score” value was -0.241. CTACCGGA: the “PBM E-score” value came to 0.412. The value for CTAGCAGA was -0.242; that for AGCGGAGG was 0.158.
